# Bioassay records (PubChem BioAssay)
# In the library only some 15% were active in any assay of this set; here they are far more common.
# SARS PLpro yeast: inhibitors of SARS-CoV papain-like protease in yeast; S. cerevisiae expressing SARS-CoV PLpro, growth rescue; Potency, µM (titrated, usually from 32.9 µM), for inactives: at the highest dose activity, positive = growth rescue, usual class: activators; 330,000 compounds, 0.19% hits; calls by dose curve; further: potency means the concentration at half of the fitted maximal effect; 0% is about no effect; nearly all actives have a fitted effect of over 55% in size
# HCV inhibitor: HCV inhibition; 340,000 compounds, 3.4% hits; Huh7.5.1 HCVcc-Cre infection, luciferase reporter, 44 h; AID 651820; Potency, µM (doses to about 41.8 µM), for the others: at the top dose activity change, negative = inhibition, usual class: inhibitors; further: potency means the concentration at half of the fitted maximal effect; on the % scale 0 is the no-effect control and ±100 the full control effect
#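 Infectious HCVcc-Cre (~0.5 moi) was added to cells just after compound, with cells seeded 4 h earlier at 1,000 per well. Luciferase activity after 44 h culture reported infection; substrate was incubated 15 min at room temperature before reading.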
# Pf growth 96h: P. falciparum growth inhibition at 96 hour, primary screen for plastid delayed-death inhibitors. P. falciparum luciferase reporter growth, 96 h. Potency, µM (top dose mostly 28.7 µM), for inactives: at the highest dose activity change, negative = inhibition, usual class: inhibitors. 320,000 compounds, 6.9% hits; further: potency means the concentration at half of the fitted maximal effect; on the % scale 0 is the no-effect control and ±100 the full control effect
#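 96 h incubation, 37 C, 5% CO2, of luciferase-reporter P. falciparum-infected RBCs (2% hematocrit, 0.05% parasitemia final) with test compounds; endpoint luminescence.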
# Pf growth 48h: inhibits P. falciparum growth in the first generation, 48 h; 310,000 compounds, 5.9% hits; Potency, µM (highest dose often 28.7 µM), for inactives: top-dose activity change, negative = inhibition, hits mostly inhibitors; P. falciparum luciferase growth in erythrocytes, 48 h; further: potency means the concentration at half of the fitted maximal effect; on the % scale 0 is the no-effect control and ±100 the full control effect
#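 Luminescence readout; reporter = integrated firefly luciferase in P. falciparum. RBC culture at 2% hematocrit, 0.1% parasitemia final, 37 C/5% CO2; decreased signal taken as growth inhibition.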
# Sm TGR inh: blocks Schistosoma mansoni thioredoxin glutathione reductase | Q962Y6 | purified TGR, DTNB reduction, TNB absorbance 405 nm | Potency, µM (highest dose often 114 µM), without a hit: at the top dose activity change, negative = inhibition, usual class: inhibitors | 360,000 compounds, 3% hits; further: potency means the concentration at half of the fitted maximal effect; on the % scale 0 is the no-effect control and ±100 the full control effect; nearly all actives have a fitted effect of over 60% in size
#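 Kinetic colorimetric format: TGR-catalysed, NADPH-driven DTNB reduction monitored via TNB absorbance. Enzyme dispensed at 20 nM; compound exposure 15 min at room temperature before reaction start.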
# HCMV inh: inhibitors of human cytomegalovirus | HFF cells, HCMV-luciferase reporter, 72 h; active compounds read low | activity change, negative = inhibition, % at 57.5 µM | 410,000 compounds, 4.5% hits; in the data active means activity change below about -60%; inconclusive means no clear call, values can overlap the other calls; inactive means above about -39%; further: on the % scale 0 is the no-effect control and ±100 the full control effect
#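 Two compound doses tested in HFFs infected with HCMV-luciferase, MOI 1 PFU/cell, 72 h at 37C. Lysate luminescence read with OneGlo; data normalized against buffer-only and 10uM Salinomycin inhibitor controls.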
# Active calls of the source: *; ? = inconclusive; nt = not tested or not shown; [ ] = dose if it differs, or a comment. Unless noted, the call rests on the fitted dose curve; in most records, active means well fitted curve in the direction sought with a large enough effect; inconclusive means small, poorly fitted or top-dose-only effect, or another doubt; inactive means no such curve, though single readings can be large; an effect the other way counts as inactive or inconclusive.
SMILES,SARS PLpro yeast,HCV inhibitor,Pf growth 96h,Pf growth 48h,Sm TGR inh,HCMV inh
Cc1cccc(NC(=O)N2CCN(Cc3ccc4c(c3)OCO4)CC2)c1C,0.2%,13.2%,?,7.4%,-0.2%,-74.8*
O=C(CC1SC2=NCCN2C1=O)Nc1ccc(Cl)cc1 (configuration not stated),-4.4%,7.9%,2.7%,11.5%,8.3%,38.0
CCCOc1ccccc1OCC(=O)Nc1cc(Cl)ccc1-n1cncn1,0.9%,?,9.28µM*,11.7µM*,1.8%,-15.7
COc1cc(OC)c(OC)cc1/C=N/N(C)c1ccccc1,-5.1%,8.91µM*,-98.3%,nt,1.8%,-30.2
Cc1ccc(C)c2[nH]c(=O)c(CN(CCN3CCCC3)C(=O)Nc3cccc(Cl)c3)cc12,24.4%,11.2µM*,5.3%,2.33µM*,?,-14.0
O=C(CCOc1ccccc1)Nc1ccnn1C1CCN(CCc2ccccc2)CC1,-3.6%,?,13.1µM*,-20.6%,-1.9%,-32.9
O=C(COC(=O)c1ccc([N+](=O)[O-])s1)Nc1ccc(F)cc1,-4.6%[6.58 µM],10.7%,-22.4%,12.6%,14.1µM*,11.0
Cn1cc(/C=N/NC(=O)c2ccc(C#N)cc2F)c2ccccc21,0.8%,-2.2%,-1.1%,-9.4%,9.5%,-27.7
O=C(O)CSc1cc(C(=O)c2cc(F)ccc2O)cn2c(=O)c3c(-c4ccccc4)csc3nc12,0.1%,-20.0%,?,8.28µM*,?,4.5
CN(c1cccc(NC(=O)COc2ccc(Cl)cc2Cl)c1)S(C)(=O)=O,5.9%,-29.4%,108.4%,151.6%,-3.8%,-7.0
CC(=O)Nc1ccc(NC(=O)C(C)OC(=O)c2ccccc2NS(=O)(=O)c2cccs2)cc1 (configuration not stated),0.6%,-17.1%,?,-5.2%,14.8%,-1.0
COc1ccc(S(=O)(=O)N2CCCCC2)cc1NC(=O)CCC(=O)N1CCC(c2ccccc2)=N1,nt,-3.2%,nt,nt,nt,32.5
Cc1ccc(/C=N/NC(=O)c2c(-c3ccccc3)noc2C)c(O)c1,?,nt,?,?,-19.7%,-110.0*
CCOc1ccccc1/C=N/OCC(=O)NCc1ccc(F)cc1,-4.8%,3.98µM*,16.9%,-4.6%,-0.5%,-22.7
CCc1ccc(CNC(=O)CN2C(=O)CCn3nc(-c4cn(C)c5ccccc45)cc32)cc1,nt,nt,nt,nt,2.2%,16.9
CC(=O)n1c(Cl)c(NC(=O)CCl)c2ccccc21,?,14.1µM*,2.08µM*,nt,?,-98.3*
COc1ccc(CC(=O)OCC(=O)N2N=C(c3ccccc3)CC2c2ccc(OC)cc2)cc1 (configuration not stated),-2.6%,-21.4%,-62.8%,?,-15.7%,-8.9
CC1CCN(c2ccc(C=O)o2)CC1,0.8%,7.5%,0.233µM*,-26.5%,nt,-20.1
Cc1ccccc1Cn1c(=N)n(CC(=O)c2ccco2)c2ccccc21,5.9%,?,14.7µM*,?,?,-13.5
C[C@H](C(=O)CC(=O)OC(C)(C)C)[C@H](O)c1ccccc1,-0.3%,-4.5%,89.3%,38.0%,0.8%,-31.0
CCSc1nnc(NC(=O)C2CCN(S(=O)(=O)c3cc(C(F)(F)F)ccc3Cl)CC2)s1,7.3%,?,?,-15.8%,89.1µM*,?
C/C(Cl)=C\Cn1c(O)c(N=O)c2ccccc21,-1.4%,-4.3%,15.0%,?,21.5%,?
COC(=O)c1ccc(CNC(=O)c2ccc(S(=O)(=O)N3CCCC(C)C3)cc2)cc1 (configuration not stated),4.7%,-29.9%,?,13.1µM*,4.4%,-28.7
CS(=O)(=O)c1sc(C(=O)NC(=O)Nc2cccc(C(F)(F)F)c2)c2c1C=CCC2,-5.6%,5.4%,13.7%,2.33µM*,0.0%,13.2
